Results: paper PMC8384837, “Expanding the binding specificity for RNA recognition by a PUF domain”

target: PUM1 PUF domain R5-RRH (Homo sapiens, UniProt Q14671 828-1176, C1007R;Q1011H); test: yeast three-hybrid, YBZ-1, SC-Leu-His + 0.5 mM 3-AT, 4 days; conditions: tags: N-Gal4 AD-HA kept; label: inside an RPR1-promoter hybrid RNA with tandem MS2 sites; ssRNA
How it was run: (§1)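 The interaction score is the log change in variant frequency from input to selection. Scores were computed in log2 with a pseudocount of 1 for absent variants, using Illumina sequencing of PCR-amplified repeat regions. The input came from four days on SC-Leu and the selection from four days on SC-Leu-His + 0.5 mM 3-AT. The cells were strain YBZ-1 (LexA–MS2 coat fusion, HIS3 reporter) co-expressing Pumilio-1 PUF domain libraries and matching RNA elements from a centromeric plasmid.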

Sequence of PUM1 PUF domain R5-RRH (Q14671 828-1176 C1007R/Q1011H): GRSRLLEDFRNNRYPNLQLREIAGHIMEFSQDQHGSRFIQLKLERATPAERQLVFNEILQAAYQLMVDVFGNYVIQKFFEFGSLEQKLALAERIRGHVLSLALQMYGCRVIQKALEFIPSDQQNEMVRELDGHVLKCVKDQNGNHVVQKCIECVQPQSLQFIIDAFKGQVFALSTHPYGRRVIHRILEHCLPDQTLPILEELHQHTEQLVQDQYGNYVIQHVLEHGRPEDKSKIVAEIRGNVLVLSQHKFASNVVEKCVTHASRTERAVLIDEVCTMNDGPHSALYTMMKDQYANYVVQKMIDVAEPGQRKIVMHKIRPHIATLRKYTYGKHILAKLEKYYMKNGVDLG

Row | Sequence | binding signal
1 | GGCUAGAACUAGUGGAUCCCCCGGCGCCCGGCGGCUCGAGCCCGGGUAAGUGUAAAUAGUCUGCAUGCCGCCGGGCGCCAUGCCUGCAGGUCGACUCUAGAAAACAUG | 1.96 log2 enrichment (interaction score)
2 | GGCUAGAACUAGUGGAUCCCCCGGCGCCCGGCGGCUCGAGCCCGGGUAAGUGUCAAUAGUCUGCAUGCCGCCGGGCGCCAUGCCUGCAGGUCGACUCUAGAAAACAUG | 5.57 log2 enrichment (interaction score)
3 | GGCUAGAACUAGUGGAUCCCCCGGCGCCCGGCGGCUCGAGCCCGGGUAAGUGUGAAUAGUCUGCAUGCCGCCGGGCGCCAUGCCUGCAGGUCGACUCUAGAAAACAUG | 1.47 log2 enrichment (interaction score)

target: PUM1 PUF domain R4-APC (Homo sapiens, UniProt Q14671 828-1176, N971A;H972P;Q975C); test: as above; conditions: tags: N-Gal4 AD-HA kept; label: inside an RPR1-promoter hybrid RNA with tandem MS2 sites; ssRNA
Sequence (Q14671 828-1176 N971A/H972P/Q975C): as the sequence (Q14671 828-1176 C1007R/Q1011H) above, with N144A, H145P, Q148C, R180C, H184Q counted along it
How it was run: as §1

Row | Sequence | binding signal
4 | GGCUAGAACUAGUGGAUCCCCCGGCGCCCGGCGGCUCGAGCCCGGGUAAGUGUAAAUAGUCUGCAUGCCGCCGGGCGCCAUGCCUGCAGGUCGACUCUAGAAAACAUG | 4.14 log2 enrichment (interaction score)
5 | GGCUAGAACUAGUGGAUCCCCCGGCGCCCGGCGGCUCGAGCCCGGGUAAGUGUACAUAGUCUGCAUGCCGCCGGGCGCCAUGCCUGCAGGUCGACUCUAGAAAACAUG | 1.88 log2 enrichment (interaction score)
6 | GGCUAGAACUAGUGGAUCCCCCGGCGCCCGGCGGCUCGAGCCCGGGUAAGUGUAUAUAGUCUGCAUGCCGCCGGGCGCCAUGCCUGCAGGUCGACUCUAGAAAACAUG | 3.17 log2 enrichment (interaction score)

target: PUM1 PUF domain R5-RHA (Homo sapiens, UniProt Q14671 828-1176, C1007R;R1008H;Q1011A); test: as above; conditions: tags: N-Gal4 AD-HA kept; label: inside an RPR1-promoter hybrid RNA with tandem MS2 sites; ssRNA
Sequence (Q14671 828-1176 C1007R/R1008H/Q1011A): as the sequence (Q14671 828-1176 C1007R/Q1011H) above, with R181H, H184A counted along it
How it was run: as §1

Row | Sequence | binding signal
7 | GGCUAGAACUAGUGGAUCCCCCGGCGCCCGGCGGCUCGAGCCCGGGUAAGUGUUAAUAGUCUGCAUGCCGCCGGGCGCCAUGCCUGCAGGUCGACUCUAGAAAACAUG | 5.76 log2 enrichment (interaction score)
8 | GGCUAGAACUAGUGGAUCCCCCGGCGCCCGGCGGCUCGAGCCCGGGUAAGUGUAAAUAGUCUGCAUGCCGCCGGGCGCCAUGCCUGCAGGUCGACUCUAGAAAACAUG | 2.93 log2 enrichment (interaction score)
9 | GGCUAGAACUAGUGGAUCCCCCGGCGCCCGGCGGCUCGAGCCCGGGUAAGUGUCAAUAGUCUGCAUGCCGCCGGGCGCCAUGCCUGCAGGUCGACUCUAGAAAACAUG | 5.53 log2 enrichment (interaction score)

target: PUM1 PUF domain R4-DWS (Homo sapiens, UniProt Q14671 828-1176, N971D;H972W;Q975S); test: as above; conditions: tags: N-Gal4 AD-HA kept; label: inside an RPR1-promoter hybrid RNA with tandem MS2 sites; ssRNA
Sequence (Q14671 828-1176 N971D/H972W/Q975S): as the sequence (Q14671 828-1176 C1007R/Q1011H) above, with N144D, H145W, Q148S, R180C, H184Q counted along it
How it was run: as §1

Row | Sequence | binding signal
10 | GGCUAGAACUAGUGGAUCCCCCGGCGCCCGGCGGCUCGAGCCCGGGUAAGUGUAAAUAGUCUGCAUGCCGCCGGGCGCCAUGCCUGCAGGUCGACUCUAGAAAACAUG | 2.39 log2 enrichment (interaction score)
11 | GGCUAGAACUAGUGGAUCCCCCGGCGCCCGGCGGCUCGAGCCCGGGUAAGUGUACAUAGUCUGCAUGCCGCCGGGCGCCAUGCCUGCAGGUCGACUCUAGAAAACAUG | 2.51 log2 enrichment (interaction score)
12 | GGCUAGAACUAGUGGAUCCCCCGGCGCCCGGCGGCUCGAGCCCGGGUAAGUGUAUAUAGUCUGCAUGCCGCCGGGCGCCAUGCCUGCAGGUCGACUCUAGAAAACAUG | 5.96 log2 enrichment (interaction score)
